Laboratory results reported in PubChem BioAssay (Tox21).
“And” between values parts separate entries of the source, which are not always exact repeats. Identical values can stand only once. Results filed as inconclusive are left out. Some structures have more than one record in an assay (separate samples or runs), and their calls can disagree. The source made the active and inactive calls. Unless noted, calls follow the shape of the dose curve; as a rule, active = well fitted curve in the direction sought with a large enough effect in the repeat runs; inconclusive = weak or mixed curves; inactive = no such curve, though single readings can be large; an effect the other way counts as inactive or inconclusive.

Key:
[1] = qHTS assay to identify aromatase inhibitors - cell viability counter screen (AID 743084);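 also: cells stimulated with testosterone during compound exposure; nearly all actives have a fitted effect of over 55% in size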; also: potency is read from the fitted curve at half-maximal effect
[2] = target: Aryl hydrocarbon receptor (Homo sapiens) (UniProt P35869); experiment: qHTS assay to identify small molecule that activate the aryl hydrocarbon receptor (AhR) signaling pathway (AID 743085); also: nearly all actives have a fitted effect of over 15% in size; also: potency is read from the fitted curve at half-maximal effect;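 as to activation: HG2L7.5c1 human HepG2 liver cells with stably integrated DRE-driven firefly reporter; series mostly up to about 70 µM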
Outline: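 24 h compound exposure, 37C, HepG2-derived HG2L7.5c1 cells with DRE-responsive luciferase. Readouts: fluorescence viability, then luminescence at room temperature after 30 min.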

[3] = qHTS assay to identify small molecule that activate the aryl hydrocarbon receptor (AhR) signaling pathway - cell viability counter screen (AID 743086);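 also: HepG2 liver cells carrying the AhR DRE luciferase reporter; series mostly up to about 70 µM; nearly all actives have a fitted effect of over 45% in size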
Outline: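 HepG2-AhR-luc (HG2L7.5c1) cells, 4000/well, were preincubated 5 h at 37C, exposed to compound in qHTS format for 24 hr at 37C, then given CellTiter-Fluor for 30 min; viability was read as fluorescence in the reporter wells.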

[4] = target: Peroxisome proliferator-activated receptor gamma (Homo sapiens) (UniProt P37231); experiment: qHTS assay to identify small molecule agonists of the peroxisome proliferator-activated receptor gamma (PPARg) signaling pathway (AID 743094; active = well fitted activation curve with a large enough effect in the signal ratio in the repeat runs, not every such curve was filed as active; the % refers to the signal ratio)
Outline: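 GeneBLAzer PPARg UAS-bla HEK293H cells were plated, rested 5 h, then exposed to compounds for 17 h at 37C. Beta-lactamase activity was read by LiveBLAzer B/G FRET substrate fluorescence after 1 h at room temperature.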

[5] = target: Peroxisome proliferator-activated receptor gamma (Homo sapiens) (UniProt P37231); experiment: qHTS assay to identify small molecule antagonists of the peroxisome proliferator-activated receptor gamma (PPARg) signaling pathway (AID 743191; calls by dose curve; also: nearly all actives have a fitted effect of over 30% in size; also: potency is read from the fitted curve at half-maximal effect)
Outline: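 GeneBLAzer PPARg UAS-bla HEK293H cells carrying a UAS-driven beta-lactamase reporter were plated at 3000 cells/well, preincubated 5 h at 37C, then given compound for 17 h at 37C; LiveBLAzer B/G FRET substrate was read after 1 h at room temperature.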

[6] = qHTS assay to identify small molecule antagonists of the peroxisome proliferator-activated receptor gamma (PPARg) signaling pathway - cell viability counter screen (AID 743194); also: nearly all actives have a fitted effect of over 55% in size
Outline: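 PPARg-UAS-bla HEK293H cells were plated, rested 5 h at 37 C, then treated with compounds plus rosiglitazone (50 nM final) for 17 h at 37 C; viability was then read by CellTiter-Glo luminescence after 30 min at room temperature.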

[7] = qHTS assay for small molecule agonists of the antioxidant response element (ARE) signaling pathway (AID 743202; active = well fitted activation curve with a large enough effect in the signal ratio in the repeat runs, not every such curve was filed as active; the % refers to the signal ratio; also: potency is read from the fitted curve at half-maximal effect)
Outline: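 Compounds delivered in DMSO to ARE-bla HepG2 cells (2,000 cells/well, pre-incubated 5 h) and left 16 h at 37 C. LiveBLAzer B/G FRET substrate then added for 2 h at RT before fluorescence reading.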

[8] = qHTS assay for small molecule agonists of the antioxidant response element (ARE) signaling pathway - cell viability counter screen (AID 743203; calls by dose curve; also: nearly all actives have a fitted effect of over 55% in size)
Outline: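 ARE-bla HepG2 cells were plated, rested 5 h at 37C/5% CO2, then exposed to compounds in DMSO for 16 h. Viability was read as CellTiter-Glo luminescence after 30 min at room temperature, in the same wells as the ARE screen.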

[9] = qHTS assay for small molecule activators of the heat shock response signaling pathway - cell viability counter screen (AID 743209); also: nearly all actives have a fitted effect of over 50% in size
Outline: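 HSE-bla HeLa cells plated overnight, then exposed to Tox21 compounds (23 nL in DMSO) for 5 h at 37 C. After the bla reporter read, CellTiter-Glo was added in the same wells and luminescence read after 30 min at room temperature.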

[10] = qHTS assay to identify small molecule agonists of the peroxisome proliferator-activated receptor delta (PPARd) signaling pathway - cell viability counter screen (AID 743211); also: nearly all actives have a fitted effect of over 55% in size; also: potency is read from the fitted curve at half-maximal effect
Outline: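 Luminescent ATP viability assay (CellTiter-Glo, 30 min RT) in UAS-bla HEK293H cells carrying the PPAR delta reporter construct, 3000 cells/well, after a 17 h compound treatment at 37 C.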

[11] = qHTS assay to identify small molecule antagonists of the peroxisome proliferator-activated receptor delta (PPARd) signaling pathway - cell viability counter screen (AID 743213); also: nearly all actives have a fitted effect of over 50% in size
Outline: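 In this counter screen, HEK293H cells carrying a UAS-beta-lactamase reporter are co-treated with test compounds and 300 nM L165041 (final) for 17 h at 37 C; cell viability is quantified by CellTiter-Glo luminescence.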

[12] = target: Bile acid receptor (Homo sapiens) (UniProt Q96RI1); experiment: qHTS assay to identify small molecule antagonists of the farnesoid-X-receptor (FXR) signaling pathway (AID 743217; active = well fitted inhibition curve with a large enough effect in the signal ratio in the repeat runs, not every such curve was filed as active; the % refers to the signal ratio; also: potency is read from the fitted curve at half-maximal effect)
Outline: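 FXR-UAS-bla HEK 293T cells (beta-lactamase reporter) given compound plus chenodeoxycholic acid (50 uM final), 16 h at 37C. LiveBLAzer B/G FRET substrate added for 2 h at room temperature; fluorescence read.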

[13] = qHTS assay to identify small molecule agonists of the farnesoid-X-receptor (FXR) signaling pathway - cell viability counter screen (AID 743218); also: nearly all actives have a fitted effect of over 45% in size
Outline: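 FXR-UAS-bla HEK 293T cells exposed to compounds for 16 h at 37C. Cytotoxicity read in the same wells by CellTiter-Glo luminescence after 30 min at room temperature, following the beta-lactamase FRET read.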

[14] = qHTS assay to identify small molecule antagonists of the farnesoid-X-receptor (FXR) signaling pathway - cell viability counter screen (AID 743221; active = well fitted cell-killing curve with a large enough effect in the repeat runs, not every such curve was filed as active; also: nearly all actives have a fitted effect of over 50% in size)
Outline: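 In GeneBLAzer FXR-UAS-bla HEK 293T cells stimulated with 50 uM chenodeoxycholic acid (final), compounds acted for 16 h at 37 C. Viability was assessed afterwards by CellTiter-Glo luminescence.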

[15] = target: Vitamin D3 receptor (Homo sapiens) (UniProt P11473); experiment: qHTS assay to identify small molecule agonists of the vitamin D receptor (VDR) signaling pathway (AID 743222; calls by dose curve)
Outline: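 VDR-bla cells plated 4 h at 37 C, then exposed to compounds for 16 h at 37 C. Beta-lactamase reporter activity measured by fluorescence after 2 h room-temperature loading with LiveBLAzer B/G FRET substrate.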

[16] = target: Vitamin D3 receptor (Homo sapiens) (UniProt P11473); experiment: qHTS assay to identify small molecule antagonists of the vitamin D receptor (VDR) signaling pathway (AID 743223; active = well fitted inhibition curve with a large enough effect in the signal ratio in the repeat runs, not every such curve was filed as active; the % refers to the signal ratio)
Outline: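 Agonist 1alpha,25-dihydroxyvitamin D3 (3 nM in well) was added with each compound to VDR-bla cells preincubated 4 h. Cells stood 16 h at 37C, then FRET substrate 2 h at room temperature; fluorescence intensity recorded.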

[17] = qHTS assay for small molecule activators of the heat shock response signaling pathway (AID 743210; active = well fitted activation curve with a large enough effect in the signal ratio in the repeat runs, with a control signal flat, not every such curve was filed as active; the % refers to the signal ratio;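 also: HeLa cells with beta-lactamase reporter driven by heat shock elements; series mostly up to about 63 µM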)
Outline: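 Reporter gene assay: HeLa cells stably bearing an HSE-bla construct, compound treatment 5 h at 37 C, LiveBLAzer substrate 2.5 h at RT, fluorescence intensity.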

[18] = target: Peroxisome proliferator-activated receptor delta (Homo sapiens) (UniProt Q03181); experiment: qHTS assay to identify small molecule agonists of the peroxisome proliferator-activated receptor delta (PPARd) signaling pathway (AID 743212; calls by dose curve)
Outline: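 A PPARd-bla HEK293H line with beta-lactamase under an Upstream Activator Sequence is treated with compounds at 37 C. Substrate loading for 2 h at room temperature precedes the fluorescence measurement.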

[19] = target: Peroxisome proliferator-activated receptor delta (Homo sapiens) (UniProt Q03181); experiment: qHTS assay to identify small molecule antagonists of the peroxisome proliferator-activated receptor delta (PPARd) signaling pathway (AID 743215; active = well fitted inhibition curve with a large enough effect in the signal ratio in the repeat runs, not every such curve was filed as active; the % refers to the signal ratio;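 also: cells stimulated with agonist L165041 at 300 nM final during compound exposure; series mostly up to about 62 µM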)
Outline: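 PPARd-bla HEK293H cells (UAS-bla reporter) preincubated 5 h, then given compound plus 300 nM final L165041 agonist for 17 h at 37 C. Beta-lactamase activity read by LiveBLAzer B/G FRET substrate fluorescence after 2 h at room temperature.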

Measured: Potency

Sequence of Bile acid receptor (Homo sapiens) (Q96RI1 whole entry, looked up): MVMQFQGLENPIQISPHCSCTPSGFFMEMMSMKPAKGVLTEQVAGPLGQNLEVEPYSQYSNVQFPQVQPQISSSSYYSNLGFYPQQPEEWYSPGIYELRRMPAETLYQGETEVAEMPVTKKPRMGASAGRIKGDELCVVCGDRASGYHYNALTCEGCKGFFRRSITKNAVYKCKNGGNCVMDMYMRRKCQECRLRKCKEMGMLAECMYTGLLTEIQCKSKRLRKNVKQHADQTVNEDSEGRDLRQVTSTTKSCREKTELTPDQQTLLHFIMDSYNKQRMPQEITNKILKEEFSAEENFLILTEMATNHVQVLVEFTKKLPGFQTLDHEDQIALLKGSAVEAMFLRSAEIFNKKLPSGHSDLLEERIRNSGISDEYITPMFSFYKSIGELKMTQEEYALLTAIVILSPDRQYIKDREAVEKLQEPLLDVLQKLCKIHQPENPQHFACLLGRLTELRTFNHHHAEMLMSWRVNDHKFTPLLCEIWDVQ
Sequence of Vitamin D3 receptor (Homo sapiens) (P11473 whole entry, looked up): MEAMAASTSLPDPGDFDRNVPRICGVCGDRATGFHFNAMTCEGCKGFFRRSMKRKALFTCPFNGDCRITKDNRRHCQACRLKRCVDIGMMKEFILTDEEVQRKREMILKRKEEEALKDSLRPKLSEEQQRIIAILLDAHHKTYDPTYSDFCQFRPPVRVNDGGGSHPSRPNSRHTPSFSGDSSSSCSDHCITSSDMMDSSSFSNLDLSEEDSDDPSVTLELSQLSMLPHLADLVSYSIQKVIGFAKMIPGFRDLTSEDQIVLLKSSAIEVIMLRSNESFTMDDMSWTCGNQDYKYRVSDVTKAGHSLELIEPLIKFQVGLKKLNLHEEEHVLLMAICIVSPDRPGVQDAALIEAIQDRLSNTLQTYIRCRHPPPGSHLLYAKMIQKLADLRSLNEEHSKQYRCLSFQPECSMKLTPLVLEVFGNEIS
Sequence of Peroxisome proliferator-activated receptor delta (Homo sapiens) (Q03181 whole entry, looked up): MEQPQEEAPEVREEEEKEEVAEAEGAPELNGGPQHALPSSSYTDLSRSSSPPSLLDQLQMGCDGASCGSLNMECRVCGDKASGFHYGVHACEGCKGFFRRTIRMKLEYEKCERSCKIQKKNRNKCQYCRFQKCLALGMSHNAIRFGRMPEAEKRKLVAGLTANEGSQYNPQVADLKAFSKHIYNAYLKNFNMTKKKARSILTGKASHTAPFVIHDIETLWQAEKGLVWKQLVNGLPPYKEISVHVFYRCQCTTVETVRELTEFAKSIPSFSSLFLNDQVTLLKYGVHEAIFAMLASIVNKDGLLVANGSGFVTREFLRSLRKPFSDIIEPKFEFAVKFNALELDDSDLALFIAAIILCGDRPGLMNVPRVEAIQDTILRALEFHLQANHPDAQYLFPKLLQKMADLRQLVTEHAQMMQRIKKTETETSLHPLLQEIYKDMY
Sequence of Peroxisome proliferator-activated receptor gamma (Homo sapiens) (P37231 whole entry, looked up): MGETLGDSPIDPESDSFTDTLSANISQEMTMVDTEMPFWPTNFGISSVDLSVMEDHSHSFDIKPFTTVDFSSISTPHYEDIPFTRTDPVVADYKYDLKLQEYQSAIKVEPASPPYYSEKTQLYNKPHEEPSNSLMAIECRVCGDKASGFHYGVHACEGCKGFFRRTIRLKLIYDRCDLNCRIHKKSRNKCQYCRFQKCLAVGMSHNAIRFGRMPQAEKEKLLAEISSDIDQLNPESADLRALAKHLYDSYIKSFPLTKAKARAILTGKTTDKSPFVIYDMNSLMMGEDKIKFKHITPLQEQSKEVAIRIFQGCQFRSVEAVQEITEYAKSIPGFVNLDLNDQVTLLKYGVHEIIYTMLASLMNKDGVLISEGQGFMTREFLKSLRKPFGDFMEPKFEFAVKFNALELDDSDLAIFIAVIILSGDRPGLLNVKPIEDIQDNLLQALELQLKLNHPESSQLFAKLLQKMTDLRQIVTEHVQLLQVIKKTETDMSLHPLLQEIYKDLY
Sequence of Aryl hydrocarbon receptor (Homo sapiens) (P35869 whole entry, looked up): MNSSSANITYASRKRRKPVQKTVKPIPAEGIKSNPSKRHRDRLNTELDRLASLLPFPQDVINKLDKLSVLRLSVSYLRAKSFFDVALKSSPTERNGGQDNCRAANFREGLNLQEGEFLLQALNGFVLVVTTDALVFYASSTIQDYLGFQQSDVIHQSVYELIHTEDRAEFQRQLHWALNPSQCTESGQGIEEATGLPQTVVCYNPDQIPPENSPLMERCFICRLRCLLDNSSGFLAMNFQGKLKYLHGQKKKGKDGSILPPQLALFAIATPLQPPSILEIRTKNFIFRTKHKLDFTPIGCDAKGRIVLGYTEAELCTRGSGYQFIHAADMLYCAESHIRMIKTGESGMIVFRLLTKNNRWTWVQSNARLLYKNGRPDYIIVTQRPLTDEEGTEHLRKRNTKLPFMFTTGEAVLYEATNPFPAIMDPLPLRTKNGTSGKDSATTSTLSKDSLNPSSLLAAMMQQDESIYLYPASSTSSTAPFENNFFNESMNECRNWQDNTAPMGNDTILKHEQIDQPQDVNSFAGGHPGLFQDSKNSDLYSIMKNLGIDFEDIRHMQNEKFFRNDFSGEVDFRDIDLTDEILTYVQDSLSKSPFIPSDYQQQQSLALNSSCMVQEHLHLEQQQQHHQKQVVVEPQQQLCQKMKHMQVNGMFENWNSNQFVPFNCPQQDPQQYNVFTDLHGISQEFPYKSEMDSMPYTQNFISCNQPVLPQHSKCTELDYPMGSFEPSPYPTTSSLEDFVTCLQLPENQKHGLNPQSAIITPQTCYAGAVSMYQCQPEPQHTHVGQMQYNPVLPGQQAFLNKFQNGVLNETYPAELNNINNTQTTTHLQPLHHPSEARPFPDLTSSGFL

CCOCCO
not listed: [17] | [18] | [19]
inactive: all other assays above

CC(=O)CCC(C)C
active: [7] 61.1 µM
not listed: [8] | [15] | [16]
inactive: all other assays above

CC(=O)Oc1ccccc1C(=O)O
not listed: [12] | [17] | [18] | [19]
inactive: all other assays above

CC(C)Cc1ccc(C(C)C(=O)O)cc1 (stereo not given)
not listed: [12] | [15] | [16] | [17]
inactive: all other assays above

CN/C(=C\[N+](=O)[O-])NCCSCc1ccc(CN(C)C)o1
not listed: [12] | [17]
inactive: all other assays above

Cc1ccc(O)c(-n2nc3ccccc3n2)c1
active: [2] 21.1 µM and 60.6 µM and 17.2 µM | [7] 60.6 µM
inactive: all other assays above

CCCCNC(=O)NS(=O)(=O)c1ccc(N)cc1
not listed: [12]
inactive: all other assays above

NC(=O)N1c2ccccc2C=Cc2ccccc21
not listed: [12] | [15] | [16]
inactive: all other assays above

CCCCC/C(C=O)=C\c1ccccc1
not listed: [15] | [16]
inactive: all other assays above

C=CC(=O)NC(C)(C)CS(=O)(=O)O
not listed: [12]
inactive: all other assays above

O=c1c(-c2ccc(O)cc2)coc2cc(O)cc(O)c12
inactive and 12.2 µM (active): [2]
active: [5] 48.1 µM and 38.9 µM | [7] 6.74 µM and 10.6 µM | [12] 38.9 µM and 26.6 µM
not listed: [17] | [19]
inactive: all other assays above

COC(=O)c1ccc(O)cc1
not listed: [12]
inactive: all other assays above

NC(N)=NC(N)=NCCc1ccccc1
active: [7] 6.08 µM and 6.68 µM
not listed: [12] | [15] | [16]
inactive: all other assays above

CCCCCCCCOc1ccc(C(=O)c2ccccc2)c(O)c1
inactive and 48.6 µM (active): [7]
not listed: [13] | [17]
inactive: all other assays above

CCOC(=O)C(C)(C)Oc1ccc(Cl)cc1
not listed: [17]
inactive: all other assays above

Nc1ccc(N=Nc2ccccc2)c(N)n1
active: [1] 27.4 µM and 54.5 µM | [2] 13.3 µM and 13.8 µM and 34.4 µM
43.9 µM (active) and inactive: [10]
inactive and 26.6 µM (active): [7]
not listed: [12] | [17]
inactive: all other assays above
